Assay results: PubChem BioAssay (Tox21)
A number with no mark means an inactive call. Results filed as inconclusive are left out. Entries that show only a call come without a potency. Active and inactive are the calls of the source. Unless noted, the call rests on the fitted dose curve; in most records, active means well fitted curve in the direction sought with a large enough effect in the repeat runs; inconclusive means weak or mixed curves; inactive means no such curve, though single readings can be large; an effect the other way counts as inactive or inconclusive.

Legend:
[1] = qHTS assay to identify small molecule antagonists of the glucocorticoid receptor (GR) signaling pathway - cell viability counter screen (AID 720693); further: nearly all actives have a fitted effect of over 55% in size
[2] = qHTS assay for identifying genotoxic compounds that show differential cytotoxicity against isogenic chicken DT40 cell lines with known DNA damage response pathways - wild type cell line (AID 743012); further: nearly all actives have a fitted effect of over 60% in size; further: potency means the concentration at half of the fitted maximal effect
In short: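 Cytotoxicity in repair-proficient parental chicken DT40 cells serves as the comparator for Rad54/Ku70- and Rev3-deficient lines. Cells were exposed to compounds for 40 h at 37 C/5% CO2, and ATP-based luminescence (CellTiter-Glo) measured viability.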

[3] = qHTS assay for identifying genotoxic compounds that show differential cytotoxicity against isogenic chicken DT40 cell lines with known DNA damage response pathways - Rev3 mutant cell line (AID 743014); further: nearly all actives have a fitted effect of over 55% in size; further: potency means the concentration at half of the fitted maximal effect
[4] = qHTS assay for identifying genotoxic compounds that show differential cytotoxicity against isogenic chicken DT40 cell lines with known DNA damage response pathways - Rad54/Ku70 mutant cell line (AID 743015); further: nearly all actives have a fitted effect of over 60% in size; further: potency means the concentration at half of the fitted maximal effect
[5] = qHTS assay to identify small molecule antagonists of the androgen receptor (AR) signaling pathway - cell viability counter screen (AID 743033; further: nearly all actives have a fitted effect of over 45% in size)
[6] = target: Androgen receptor (Homo sapiens) (UniProt P10275); assay: qHTS assay to identify small molecule agonists of the androgen receptor (AR) signaling pathway using the MDA cell line (AID 743040; further: nearly all actives have a fitted effect of over 20% in size)
In short: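 Luciferase agonist assay: 16 h compound exposure at 37C without CO2 in MDA-kb2 AR-luc cells, whose MMTV promoter responds to both AR and GR. Luminescence measured after 30 min room-temperature incubation with ONE-Glo.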

[7] = qHTS assay to identify small molecule antagonists of the androgen receptor (AR) signaling pathway using the MDA cell line - cell viability counter screen (AID 743041; further: nearly all actives have a fitted effect of over 45% in size)
In short: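 Viability read by CellTiter-Fluor fluorescence in the same wells as the antagonist screen, added after 15.5 h of a 16 h, 37C exposure. Human breast carcinoma MDA-kb2 AR-luc cells, compounds co-dosed with agonist R1881.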

[8] = target: Androgen receptor (Homo sapiens) (UniProt P10275); assay: qHTS assay to identify small molecule antagonists of the androgen receptor (AR) signaling pathway using the MDA cell line (AID 743042; further: nearly all actives have a fitted effect of over 55% in size)
In short: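 Antagonist mode: compounds plus R1881 agonist added to MDA-kb2 AR-luc cells, incubated 16 h at 37C. Luciferase reporter luminescence quantified, with multiplexed CellTiter-Fluor readout for cell viability.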

[9] = tested on: thyroid hormone receptor (rat, GH3 cells); assay: qHTS assay to identify small molecule agonists of the thyroid receptor (TR) signaling pathway (AID 743066; calls by dose curve)
[10] = qHTS assay to identify small molecule antagonists of the estrogen receptor alpha (ER-alpha) signaling pathway - cell viability counter screen (AID 743074; calls by dose curve;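 further: HEK293 cells carrying ER-alpha-UAS-bla reporter stimulated with 17beta-estradiol; nearly all actives have a fitted effect of over 45% in size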)
[11] = qHTS assay to identify small molecule antagonists of the estrogen receptor alpha (ER-alpha) signaling pathway using the BG1 cell line - cell viability counter screen (AID 743081);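 further: compound given together with 17beta-estradiol as the ER stimulus; series mostly up to about 70 µM; nearly all actives have a fitted effect of over 45% in size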
Aromatase (Homo sapiens) = Aromatase (Homo sapiens) (UniProt P11511); assay: qHTS assay to identify aromatase inhibitors (AID 743083); further: series mostly up to about 70 µM; nearly all actives have a fitted effect of over 55% in size
[12] = qHTS assay to identify small molecule antagonists of the thyroid receptor (TR) signaling pathway - cell viability counter screen (AID 743064); further: nearly all actives have a fitted effect of over 50% in size; further: potency means the concentration at half of the fitted maximal effect
In short: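 Fluorescence from CellTiter-Fluor, added after 23.5 h exposure at 37 °C, reported viability of GH3.TRE-Luc cells co-treated with compound and 1 nM T3. Measured in the same wells as the luciferase TR readout.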

[13] = qHTS assay to identify small molecule antagonists of the thyroid receptor (TR) signaling pathway (AID 743065); further: nearly all actives have a fitted effect of over 55% in size; further: potency means the concentration at half of the fitted maximal effect
In short: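 Antagonism measured as loss of luciferase signal in GH3 cells stably carrying a TRE-luciferase reporter, co-treated with compound and T3 (1 nM final) for 23.5 h at 37 C. Viability was read in the same well by CellTiter-Fluor.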

[14] = target: Estrogen receptor (Homo sapiens) (UniProt P03372); assay: qHTS assay to identify small molecule antagonists of the estrogen receptor alpha (ER-alpha) signaling pathway (AID 743069; active means well fitted curve in the direction sought with a large enough effect in the signal ratio in the repeat runs, not every such curve was filed as active; the % refers to the signal ratio)
In short: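 Antagonist mode: compounds in DMSO were co-added with 17beta-estradiol to ER-alpha-bla HEK293 cells (2% charcoal-stripped serum) and left 18 h at 37C. Reporter inhibition was measured as FRET fluorescence after 2 h LiveBLAzer substrate at room temperature.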

[15] = target: Estrogen receptor (Homo sapiens) (UniProt P03372); assay: qHTS assay to identify small molecule agonists of the estrogen receptor alpha (ER-alpha) signaling pathway (AID 743075; calls by dose curve;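 further: HEK293 GripTite cells with ER-alpha and UAS-driven beta-lactamase reporter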)
[16] = target: Estrogen receptor (Homo sapiens) (UniProt P03372); assay: qHTS assay to identify small molecule agonists of the estrogen receptor alpha (ER-alpha) signaling pathway using the BG1 cell line (AID 743079); further: nearly all actives have a fitted effect of over 20% in size
[17] = qHTS assay to identify small molecule antagonists of the estrogen receptor alpha (ER-alpha) signaling pathway using the BG1 cell line (AID 743080; calls by dose curve;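 further: BG1 cells stimulated with 17beta-estradiol alongside compound; series mostly up to about 70 µM; nearly all actives have a fitted effect of over 25% in size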)
In short: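 After 5 days in phenol-red-free 10% charcoal-stripped FBS medium, BG1-Luc-4E2 cells were seeded, left 24 h at 37 C, co-treated with compounds and 17beta-estradiol for 21.5 h, then assayed for viability and luciferase.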

[18] = target: Androgen receptor (Homo sapiens) (UniProt P10275); assay: qHTS assay to identify small molecule antagonists of the androgen receptor (AR) signaling pathway (AID 743035; active means well fitted inhibition curve with a large enough effect in the signal ratio in the repeat runs, not every such curve was filed as active; the % refers to the signal ratio)
In short: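 Steps: seed AR-UAS-bla GripTite HEK293 cells, incubate 4 h at 37C; pin in test compound, then add agonist R1881; incubate 16 h at 37C; add LiveBLAzer B/G FRET substrate, 2 h at room temperature; read fluorescence.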

[19] = target: Androgen receptor (Homo sapiens) (UniProt P10275); assay: qHTS assay to identify small molecule agonists of the androgen receptor (AR) signaling pathway (AID 743036; active means well fitted activation curve with a large enough effect in the signal ratio in the repeat runs, with a control signal flat, not every such curve was filed as active; the % refers to the signal ratio)
In short: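 Fluorescence from a beta-lactamase FRET substrate served as read-out in AR-UAS-bla GripTite HEK293 cells. Cells were treated with DMSO-dissolved compounds for 16 h at 37C, then with LiveBLAzer B/G substrate for 2 h at room temperature.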

Aromatase (Homo sapiens), sequence (P11511 whole entry, looked up): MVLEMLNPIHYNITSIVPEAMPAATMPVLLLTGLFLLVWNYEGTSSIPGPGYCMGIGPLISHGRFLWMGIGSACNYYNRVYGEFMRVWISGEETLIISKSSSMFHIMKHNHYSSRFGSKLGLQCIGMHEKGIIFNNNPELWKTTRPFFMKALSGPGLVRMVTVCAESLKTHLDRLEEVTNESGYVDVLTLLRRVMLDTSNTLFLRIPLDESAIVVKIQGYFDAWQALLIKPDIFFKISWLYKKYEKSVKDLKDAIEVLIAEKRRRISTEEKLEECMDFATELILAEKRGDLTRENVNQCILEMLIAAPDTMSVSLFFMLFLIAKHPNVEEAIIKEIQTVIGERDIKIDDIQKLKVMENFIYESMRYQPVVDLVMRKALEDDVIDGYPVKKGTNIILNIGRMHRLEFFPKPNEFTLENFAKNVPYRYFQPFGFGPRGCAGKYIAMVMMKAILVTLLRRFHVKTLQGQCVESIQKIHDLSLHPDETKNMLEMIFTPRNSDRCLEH
Androgen receptor (Homo sapiens), sequence (P10275 whole entry, looked up): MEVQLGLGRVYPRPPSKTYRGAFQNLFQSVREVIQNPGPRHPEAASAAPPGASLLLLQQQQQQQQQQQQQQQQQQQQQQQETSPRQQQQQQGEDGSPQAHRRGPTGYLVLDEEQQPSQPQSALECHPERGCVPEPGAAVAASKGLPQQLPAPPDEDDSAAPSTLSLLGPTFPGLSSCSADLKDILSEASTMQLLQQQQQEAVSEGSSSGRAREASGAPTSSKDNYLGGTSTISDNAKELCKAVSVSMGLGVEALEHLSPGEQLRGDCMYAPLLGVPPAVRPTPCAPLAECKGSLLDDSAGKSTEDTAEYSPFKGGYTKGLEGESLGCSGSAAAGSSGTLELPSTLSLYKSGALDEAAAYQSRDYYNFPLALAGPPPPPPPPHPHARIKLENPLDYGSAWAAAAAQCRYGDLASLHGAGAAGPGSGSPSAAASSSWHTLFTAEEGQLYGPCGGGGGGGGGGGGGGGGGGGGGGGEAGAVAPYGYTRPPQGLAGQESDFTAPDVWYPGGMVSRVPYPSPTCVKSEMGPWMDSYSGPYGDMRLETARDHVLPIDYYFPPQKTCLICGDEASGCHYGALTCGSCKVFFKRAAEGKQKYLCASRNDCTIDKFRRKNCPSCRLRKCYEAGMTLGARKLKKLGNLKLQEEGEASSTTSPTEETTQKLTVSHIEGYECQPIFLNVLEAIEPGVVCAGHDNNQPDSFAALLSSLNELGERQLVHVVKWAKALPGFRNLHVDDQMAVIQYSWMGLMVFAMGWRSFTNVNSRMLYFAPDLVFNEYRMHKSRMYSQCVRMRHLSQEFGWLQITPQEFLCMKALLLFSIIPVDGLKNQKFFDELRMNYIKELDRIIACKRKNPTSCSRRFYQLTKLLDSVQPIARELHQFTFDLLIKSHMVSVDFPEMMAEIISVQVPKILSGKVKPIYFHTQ
Estrogen receptor (Homo sapiens), sequence (P03372 whole entry, looked up): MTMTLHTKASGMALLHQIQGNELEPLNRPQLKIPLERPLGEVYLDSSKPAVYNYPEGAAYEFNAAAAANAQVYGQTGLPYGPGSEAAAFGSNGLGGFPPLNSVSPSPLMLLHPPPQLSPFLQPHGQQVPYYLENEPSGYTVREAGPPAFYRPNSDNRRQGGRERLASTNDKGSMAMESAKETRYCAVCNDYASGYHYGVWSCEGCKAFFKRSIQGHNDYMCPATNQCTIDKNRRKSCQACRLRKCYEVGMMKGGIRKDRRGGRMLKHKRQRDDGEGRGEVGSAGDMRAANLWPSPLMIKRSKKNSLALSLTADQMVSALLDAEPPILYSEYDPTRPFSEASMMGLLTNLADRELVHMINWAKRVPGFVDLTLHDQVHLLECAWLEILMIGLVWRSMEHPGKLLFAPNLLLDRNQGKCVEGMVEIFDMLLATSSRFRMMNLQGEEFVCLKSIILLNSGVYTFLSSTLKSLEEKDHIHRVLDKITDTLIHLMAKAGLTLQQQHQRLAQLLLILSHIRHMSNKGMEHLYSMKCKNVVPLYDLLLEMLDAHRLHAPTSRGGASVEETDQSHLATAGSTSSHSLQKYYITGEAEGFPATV

Structure (SMILES) | outcome [1] | Potency [2] | Potency [3] | Potency [4] | Potency [5] | outcome [6] | Potency [7] | Potency [8] | outcome [9] | outcome [10] | outcome [11] | Potency (Aromatase (Homo sapiens)) | Potency [12] | Potency [13] | outcome [14] | outcome [15] | Potency [16] | Potency [17] | Potency [18] | outcome [19]
C=C(C)C(=O)OCCN(CC)CC | inactive | inactive | inactive | inactive | inactive | inactive | inactive | inactive | inactive | inactive | inactive | inactive | – | – | – | – | – | – | – | –
Cc1nc2n(c(=O)c1CCN1CCC(c3noc4cc(F)ccc34)CC1)CCC[C@H]2O | inactive | inactive | inactive | inactive | inactive | – | inactive | – | inactive | inactive | inactive | inactive | inactive | inactive | inactive | inactive | inactive | inactive | – | –
OCCN(CCO)c1cccc(Cl)c1 | inactive | inactive | inactive | inactive | inactive | inactive | inactive | inactive | inactive | inactive | inactive | inactive | inactive | – | – | – | – | – | inactive | –
CCOc1cc(NC(C)=O)ccc1C(=O)OC | inactive | inactive | inactive | inactive | inactive | – | inactive | – | inactive | inactive | inactive | inactive | inactive | inactive | inactive | inactive | inactive | inactive | – | –
CC(C)=O | inactive | inactive | inactive | inactive | inactive | inactive | inactive | inactive | inactive | inactive | inactive | inactive | inactive | inactive | inactive | inactive | inactive | inactive | inactive | –
Cc1cccc(C)c1NC(=O)c1ccccc1C(=O)O | inactive | inactive | inactive | inactive | inactive | inactive | inactive | inactive | inactive | inactive | inactive | inactive | inactive | inactive | inactive | inactive | – | inactive | inactive | inactive
CCCCCCN | inactive | inactive | inactive | inactive | inactive | – | inactive | – | inactive | inactive | inactive | inactive | inactive | inactive | inactive | inactive | inactive | inactive | – | –
O=C(O)CCSSCCC(=O)O | inactive | inactive | inactive | inactive | inactive | inactive | inactive | inactive | inactive | inactive | inactive | inactive | inactive | – | inactive | inactive | inactive | inactive | inactive | –
CC(C)(C)NC(N)=O | inactive | inactive | inactive | inactive | inactive | inactive | inactive | inactive | inactive | inactive | inactive | inactive | inactive | inactive | inactive | inactive | inactive | inactive | inactive | –
COc1ccc2c(c1)C(=O)N(CCc1ccc(S(=O)(=O)NC(=O)NC3CCCCC3)cc1)C(=O)C2(C)C | inactive | inactive | inactive | inactive | inactive | inactive | inactive | inactive | inactive | inactive | – | inactive | inactive | inactive | inactive | inactive | inactive | inactive | inactive | –
NS(=O)(=O)c1ccc(NC(=O)CCC(=O)O)cc1 | inactive | inactive | inactive | inactive | inactive | – | inactive | – | inactive | inactive | inactive | inactive | inactive | inactive | inactive | inactive | inactive | inactive | – | –
O=C(NCCc1c[nH]c2ccccc12)c1cccnc1 | inactive | inactive | inactive | inactive | inactive | inactive | inactive | inactive | inactive | inactive | inactive | – | inactive | – | inactive | inactive | inactive | inactive | – | –
O=C(CCN1CCN(CCO)CC1)N1c2ccccc2Sc2ccc(C(F)(F)F)cc21 | inactive | 26.6 µM (active) | 29.8 µM (active) | 29.8 µM (active) | inactive | inactive | inactive | inactive | inactive | – | – | inactive | 13.3 µM (active) | 21.1 µM (active) | inactive | inactive | inactive | inactive | inactive | –
O=C(OCc1ccccc1)C(=O)OCc1ccccc1 | inactive | inactive | inactive | inactive | inactive | inactive | inactive | inactive | inactive | inactive | inactive | inactive | inactive | – | inactive | inactive | inactive | inactive | inactive | –
